Source: PubChem BioAssay (Tox21)
Inconclusive results are not listed. A call without a number means that no potency is given here. Unmarked numbers belong to inactive results. Active and inactive are the calls of the source. Unless noted, calls follow the shape of the dose curve; as a rule, active = well fitted curve in the direction sought with a large enough effect in the repeat runs; inconclusive = weak or mixed curves; inactive = no such curve, though single readings can be large; an effect the other way counts as inactive or inconclusive.

Columns and labels:
[1] = biological target: Aryl hydrocarbon receptor (Homo sapiens) (UniProt P35869); experiment: qHTS assay to identify small molecule that activate the aryl hydrocarbon receptor (AhR) signaling pathway (AID 743085); also: nearly all actives have a fitted effect of over 15% in size; also: potency is read from the fitted curve at half-maximal effect;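 as to activation: HG2L7.5c1 human HepG2 liver cells with stably integrated DRE-driven firefly reporter; series mostly up to about 70 µM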
Sequence of Aryl hydrocarbon receptor (Homo sapiens) (P35869 whole entry, looked up): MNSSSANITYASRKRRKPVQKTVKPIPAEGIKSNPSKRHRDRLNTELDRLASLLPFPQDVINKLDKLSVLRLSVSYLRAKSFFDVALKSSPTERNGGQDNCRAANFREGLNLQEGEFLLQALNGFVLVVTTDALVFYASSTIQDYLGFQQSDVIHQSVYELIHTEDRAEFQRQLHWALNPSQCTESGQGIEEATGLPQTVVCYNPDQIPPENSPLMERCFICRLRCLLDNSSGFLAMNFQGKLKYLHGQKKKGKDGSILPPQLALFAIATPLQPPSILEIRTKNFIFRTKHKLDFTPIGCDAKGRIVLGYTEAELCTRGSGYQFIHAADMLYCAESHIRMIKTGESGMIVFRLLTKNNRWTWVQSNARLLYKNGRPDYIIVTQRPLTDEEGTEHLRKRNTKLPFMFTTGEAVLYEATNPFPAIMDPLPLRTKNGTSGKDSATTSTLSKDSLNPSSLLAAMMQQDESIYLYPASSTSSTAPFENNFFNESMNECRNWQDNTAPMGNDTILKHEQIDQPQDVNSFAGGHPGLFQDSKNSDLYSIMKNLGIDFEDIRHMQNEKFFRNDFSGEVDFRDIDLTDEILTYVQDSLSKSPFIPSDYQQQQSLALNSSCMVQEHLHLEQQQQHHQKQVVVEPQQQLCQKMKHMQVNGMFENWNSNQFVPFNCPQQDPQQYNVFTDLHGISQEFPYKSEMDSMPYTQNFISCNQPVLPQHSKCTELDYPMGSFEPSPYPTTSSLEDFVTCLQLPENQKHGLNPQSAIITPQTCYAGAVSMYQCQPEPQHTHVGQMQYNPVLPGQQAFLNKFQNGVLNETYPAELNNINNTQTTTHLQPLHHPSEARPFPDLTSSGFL
How it was run: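 Luminescence (ONE-Glo) from a dioxin-responsive-element luciferase reporter in HG2L7.5c1 HepG2 cells after 24 hr compound exposure at 37C; viability measured by CellTiter-Fluor fluorescence beforehand.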

[2] = qHTS assay to identify small molecule that activate the aryl hydrocarbon receptor (AhR) signaling pathway - cell viability counter screen (AID 743086); also: nearly all actives have a fitted effect of over 45% in size; also: potency is read from the fitted curve at half-maximal effect
How it was run: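 HepG2-AhR-luc (HG2L7.5c1) cells, 4000/well, treated 24 h at 37 C with compound; viability measured as CellTiter-Fluor fluorescence after 30 min in the same wells as the luciferase read.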

[3] = biological target: Peroxisome proliferator-activated receptor gamma (Homo sapiens) (UniProt P37231); experiment: qHTS assay to identify small molecule agonists of the peroxisome proliferator-activated receptor gamma (PPARg) signaling pathway (AID 743094; active = well fitted activation curve with a large enough effect in the signal ratio in the repeat runs, not every such curve was filed as active; the % refers to the signal ratio)
Sequence of Peroxisome proliferator-activated receptor gamma (Homo sapiens) (P37231 whole entry, looked up): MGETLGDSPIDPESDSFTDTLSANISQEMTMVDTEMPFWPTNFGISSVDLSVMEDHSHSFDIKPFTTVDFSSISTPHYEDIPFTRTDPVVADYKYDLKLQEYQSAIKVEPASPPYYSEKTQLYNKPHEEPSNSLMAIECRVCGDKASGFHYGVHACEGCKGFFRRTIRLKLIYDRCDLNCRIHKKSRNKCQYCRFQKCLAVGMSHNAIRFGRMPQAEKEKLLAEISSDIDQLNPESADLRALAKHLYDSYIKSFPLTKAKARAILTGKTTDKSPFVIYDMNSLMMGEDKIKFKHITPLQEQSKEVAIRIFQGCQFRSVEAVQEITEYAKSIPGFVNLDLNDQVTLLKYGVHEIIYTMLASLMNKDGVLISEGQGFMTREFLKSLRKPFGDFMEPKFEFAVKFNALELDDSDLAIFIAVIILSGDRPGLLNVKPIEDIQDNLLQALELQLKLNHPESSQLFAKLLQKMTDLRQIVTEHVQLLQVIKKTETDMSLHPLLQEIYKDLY
How it was run: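 Cells from the PPARg UAS-bla HEK293H line are plated and incubated 5 h at 37C. Compounds in DMSO are pinned in and left 17 h at 37C. LiveBLAzer B/G substrate is then added for 1 h at room temperature before fluorescence is measured.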

[4] = biological target: Peroxisome proliferator-activated receptor gamma (Homo sapiens) (UniProt P37231); experiment: qHTS assay to identify small molecule antagonists of the peroxisome proliferator-activated receptor gamma (PPARg) signaling pathway (AID 743191; calls by dose curve; also: series mostly up to about 63 µM; nearly all actives have a fitted effect of over 30% in size)
How it was run: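 GeneBLAzer PPARg UAS-bla HEK293H cells, 5 h post-plating, exposed to compounds 17 h at 37C. LiveBLAzer B/G FRET substrate added for 1 h at room temperature; beta-lactamase reporter read by fluorescence intensity.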

[5] = qHTS assay to identify small molecule antagonists of the peroxisome proliferator-activated receptor gamma (PPARg) signaling pathway - cell viability counter screen (AID 743194); also: nearly all actives have a fitted effect of over 55% in size
How it was run: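 Cytotoxicity counter screen in PPARg-bla HEK293H cells, same wells as reporter assay. Compounds plus 50 nM rosiglitazone (final) for 17 h at 37 C, then viability read by CellTiter-Glo luminescence.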

[6] = qHTS assay for small molecule agonists of the antioxidant response element (ARE) signaling pathway (AID 743202; active = well fitted activation curve with a large enough effect in the signal ratio in the repeat runs, not every such curve was filed as active; the % refers to the signal ratio; also: potency is read from the fitted curve at half-maximal effect)
How it was run: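 HepG2 ARE-bla reporter line, 2,000 cells/well; 5 h preincubation 37 C/5% CO2; compound (DMSO) 16 h 37 C; B/G FRET substrate 2 h RT; fluorescence intensity.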

[7] = qHTS assay for small molecule activators of the heat shock response signaling pathway (AID 743210; active = well fitted activation curve with a large enough effect in the signal ratio in the repeat runs, with a control signal flat, not every such curve was filed as active; the % refers to the signal ratio;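 also: HeLa cells with beta-lactamase reporter driven by heat shock elements; series mostly up to about 63 µM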)
How it was run: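 Beta-lactamase reporter read-out: FRET substrate fluorescence after 2.5 h at RT, following 5 h compound treatment at 37 C of HeLa cells carrying HSE-driven bla reporter; quantitative HTS format.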

[8] = qHTS assay to identify small molecule agonists of the peroxisome proliferator-activated receptor delta (PPARd) signaling pathway - cell viability counter screen (AID 743211); also: nearly all actives have a fitted effect of over 55% in size
How it was run: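 Viability was measured as CellTiter-Glo luminescence (30 min, room temperature) in the same wells as the beta-lactamase readout. GeneBLAzer PPARd UAS-bla HEK293H cells received compound after 5 h plating and were incubated 17 h at 37 C.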

[9] = biological target: Peroxisome proliferator-activated receptor delta (Homo sapiens) (UniProt Q03181); experiment: qHTS assay to identify small molecule agonists of the peroxisome proliferator-activated receptor delta (PPARd) signaling pathway (AID 743212; calls by dose curve)
Sequence of Peroxisome proliferator-activated receptor delta (Homo sapiens) (Q03181 whole entry, looked up): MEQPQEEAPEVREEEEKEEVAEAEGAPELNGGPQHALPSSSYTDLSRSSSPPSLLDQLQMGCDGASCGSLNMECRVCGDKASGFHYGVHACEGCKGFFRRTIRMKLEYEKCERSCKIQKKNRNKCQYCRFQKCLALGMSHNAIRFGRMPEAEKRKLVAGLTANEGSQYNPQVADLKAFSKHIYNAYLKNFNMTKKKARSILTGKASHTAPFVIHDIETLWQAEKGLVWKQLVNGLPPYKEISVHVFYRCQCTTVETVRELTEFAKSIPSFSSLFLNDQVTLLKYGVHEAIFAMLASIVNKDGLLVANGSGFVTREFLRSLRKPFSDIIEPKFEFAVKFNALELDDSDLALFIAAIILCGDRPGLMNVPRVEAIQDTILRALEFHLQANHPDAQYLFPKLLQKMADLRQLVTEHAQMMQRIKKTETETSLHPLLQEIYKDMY
How it was run: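 Read-out: beta-lactamase FRET fluorescence after 2 h room-temperature incubation with LiveBLAzer B/G substrate. Cells were HEK293H carrying a UAS-bla reporter for PPARd, treated at 37 C with DMSO-dissolved compounds.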

[10] = biological target: Peroxisome proliferator-activated receptor delta (Homo sapiens) (UniProt Q03181); experiment: qHTS assay to identify small molecule antagonists of the peroxisome proliferator-activated receptor delta (PPARd) signaling pathway (AID 743215; active = well fitted inhibition curve with a large enough effect in the signal ratio in the repeat runs, not every such curve was filed as active; the % refers to the signal ratio;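 also: cells stimulated with agonist L165041 at 300 nM final during compound exposure; series mostly up to about 62 µM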)
How it was run: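 Cells: HEK293H with a UAS-driven beta-lactamase reporter responsive to PPARd. Compounds were co-added with L165041 (300 nM, final) and incubated 17 h at 37 C before a 2 h room-temperature FRET substrate step and fluorescence reading.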

[11] = qHTS assay to identify small molecule agonists of the farnesoid-X-receptor (FXR) signaling pathway - cell viability counter screen (AID 743218); also: nearly all actives have a fitted effect of over 45% in size; also: potency is read from the fitted curve at half-maximal effect
How it was run: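 Cells were seeded, left 5 h at 37 C and 5% CO2, then dosed with compound in DMSO for 16 h. After the beta-lactamase FRET read, CellTiter-Glo was added and luminescence measured 30 min later.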

[12] = qHTS assay to identify small molecule antagonists of the farnesoid-X-receptor (FXR) signaling pathway - cell viability counter screen (AID 743221; active = well fitted cell-killing curve with a large enough effect in the repeat runs, not every such curve was filed as active; also: nearly all actives have a fitted effect of over 50% in size)
How it was run: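 Cytotoxicity counter screen run in the FXR-bla reporter wells: HEK 293T cells exposed to compound with 50 uM (final) chenodeoxycholic acid for 16 h, 37 C, then viability measured by CellTiter-Glo luminescence after 30 min, room temperature.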

[13] = biological target: Vitamin D3 receptor (Homo sapiens) (UniProt P11473); experiment: qHTS assay to identify small molecule agonists of the vitamin D receptor (VDR) signaling pathway (AID 743222; calls by dose curve)
Sequence of Vitamin D3 receptor (Homo sapiens) (P11473 whole entry, looked up): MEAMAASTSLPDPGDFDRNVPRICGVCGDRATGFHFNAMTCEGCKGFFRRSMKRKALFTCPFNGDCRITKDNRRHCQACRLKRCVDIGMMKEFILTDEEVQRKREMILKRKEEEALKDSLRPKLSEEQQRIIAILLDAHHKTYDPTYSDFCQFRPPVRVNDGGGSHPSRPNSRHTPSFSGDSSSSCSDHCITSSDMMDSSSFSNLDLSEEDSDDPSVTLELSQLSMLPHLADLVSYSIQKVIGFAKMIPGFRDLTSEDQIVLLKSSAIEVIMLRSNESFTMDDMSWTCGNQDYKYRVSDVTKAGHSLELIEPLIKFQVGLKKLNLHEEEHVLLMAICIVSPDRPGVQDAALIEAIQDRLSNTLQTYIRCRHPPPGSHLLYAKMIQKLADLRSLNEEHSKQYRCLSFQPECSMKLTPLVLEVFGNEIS
How it was run: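 Cells carrying a VDR-driven beta-lactamase reporter are seeded at 2,000 per well and rested 4 h. Compounds in DMSO are added for 16 h at 37C, and FRET substrate fluorescence is measured after 2 h at room temperature.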

[14] = biological target: Vitamin D3 receptor (Homo sapiens) (UniProt P11473); experiment: qHTS assay to identify small molecule antagonists of the vitamin D receptor (VDR) signaling pathway (AID 743223; active = well fitted inhibition curve with a large enough effect in the signal ratio in the repeat runs, not every such curve was filed as active; the % refers to the signal ratio)
How it was run: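 Antagonist mode: compound added to VDR-bla cells alongside agonist 1alpha,25-dihydroxyvitamin D3 (3 nM final), incubation 16 h at 37C. Read-out is LiveBLAzer FRET fluorescence, 2 h at room temperature.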

[15] = qHTS assay to identify small molecule agonists of the vitamin D receptor (VDR) signaling pathway - cell viability counter screen (AID 743224); also: series mostly up to about 63 µM; nearly all actives have a fitted effect of over 50% in size
How it was run: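 Cells: VDR-bla, 2,000/well, settled 4 h. Treatment: compounds in DMSO, 16 h, 37C/5% CO2. Readout: CellTiter-Glo luminescence after 30 min RT.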

[16] = qHTS assay for small molecule agonists of the antioxidant response element (ARE) signaling pathway - cell viability counter screen (AID 743203; calls by dose curve; also: nearly all actives have a fitted effect of over 55% in size)
How it was run: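 Cytotoxicity was tested in parallel with the ARE reporter screen. ARE-bla HepG2 cells were exposed to compounds for 16 hrs, and viability was taken from CellTiter-Glo luminescence.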

[17] = qHTS assay for small molecule activators of the heat shock response signaling pathway - cell viability counter screen (AID 743209); also: nearly all actives have a fitted effect of over 50% in size
How it was run: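 Cytotoxicity counter screen run in parallel with the HSE beta-lactamase reporter, using the same wells. HeLa HSE-bla cells received compound for 5 h at 37 C; ATP-based CellTiter-Glo luminescence was measured after 30 min at room temperature.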

[18] = qHTS assay to identify small molecule antagonists of the peroxisome proliferator-activated receptor delta (PPARd) signaling pathway - cell viability counter screen (AID 743213); also: nearly all actives have a fitted effect of over 50% in size
How it was run: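 CellTiter-Glo was added to PPARd-bla HEK293H wells following 17 h compound treatment in the presence of 300 nM L165041. Luminescence was recorded after 30 min at room temperature.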

[19] = biological target: Bile acid receptor (Homo sapiens) (UniProt Q96RI1); experiment: qHTS assay to identify small molecule antagonists of the farnesoid-X-receptor (FXR) signaling pathway (AID 743217; active = well fitted inhibition curve with a large enough effect in the signal ratio in the repeat runs, not every such curve was filed as active; the % refers to the signal ratio)
Sequence of Bile acid receptor (Homo sapiens) (Q96RI1 whole entry, looked up): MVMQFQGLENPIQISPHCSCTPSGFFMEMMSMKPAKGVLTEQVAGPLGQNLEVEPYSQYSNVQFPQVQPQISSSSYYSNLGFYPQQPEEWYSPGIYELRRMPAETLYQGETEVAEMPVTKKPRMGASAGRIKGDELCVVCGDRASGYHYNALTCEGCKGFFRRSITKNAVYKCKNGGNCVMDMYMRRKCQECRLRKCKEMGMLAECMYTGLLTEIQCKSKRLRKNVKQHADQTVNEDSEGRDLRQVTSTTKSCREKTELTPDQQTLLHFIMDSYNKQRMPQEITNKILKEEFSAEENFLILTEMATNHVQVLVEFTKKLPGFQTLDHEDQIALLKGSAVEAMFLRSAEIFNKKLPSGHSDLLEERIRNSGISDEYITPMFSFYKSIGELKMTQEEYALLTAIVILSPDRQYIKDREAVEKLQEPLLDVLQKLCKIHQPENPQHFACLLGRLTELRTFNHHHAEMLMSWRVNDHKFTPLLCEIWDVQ
How it was run: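 Cells carrying a UAS-driven beta-lactamase reporter (GeneBLAzer FXR-UAS-bla HEK 293T) were plated and rested 5 h at 37 °C. Compounds in DMSO were added alongside chenodeoxycholic acid agonist at 50 uM final and left 16 h at 37 °C before FRET substrate readout.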

[20] = biological target: Bile acid receptor (Homo sapiens) (UniProt Q96RI1); experiment: qHTS assay to identify small molecule agonists of the farnesoid-X-receptor (FXR) signaling pathway (AID 743220; active = well fitted activation curve with a large enough effect in the signal ratio in the repeat runs, not every such curve was filed as active; the % refers to the signal ratio)
How it was run: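 FXR-UAS-bla HEK 293T cells carrying a UAS-driven beta-lactamase reporter were plated for 5 h at 37C/5% CO2, then exposed to DMSO-dissolved Tox21 10K compounds for 16 h at 37C. A LiveBLAzer B/G FRET substrate was loaded for 2 h at room temperature before fluorescence reading.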

Row | Structure (SMILES) | Potency [1] | Potency [2] | Potency [3] | Potency [4] | Potency [5] | Potency [6] | Potency [7] | Potency [8] | Potency [9] | Potency [10] | Potency [11] | Potency [12] | Potency [13] | outcome [14] | Potency [15] | Potency [16] | Potency [17] | Potency [18] | Potency [19] | Potency [20]
1 | O=C(NCCO[N+](=O)[O-])c1cccnc1 | inactive | inactive | inactive | inactive | inactive | inactive | inactive | inactive | inactive | inactive | inactive | inactive | inactive | inactive | inactive | – | – | – | – | –
2 | OC[C@H]1O[C@@H](OCCc2ccc(O)cc2)[C@H](O)[C@@H](O)[C@@H]1O | inactive | inactive | inactive | inactive | inactive | – | inactive | inactive | inactive | inactive | inactive | inactive | inactive | – | inactive | inactive | inactive | inactive | inactive | inactive
3 | Cc1c(N)cccc1[N+](=O)[O-] | inactive | inactive | inactive | inactive | inactive | inactive | inactive | inactive | inactive | inactive | inactive | inactive | – | – | inactive | – | inactive | inactive | – | –
4 | CCCCCCCCCCO[C@@H]1O[C@H](CO)[C@@H](O)[C@H](O)[C@H]1O | inactive | inactive | inactive | inactive | inactive | – | inactive | inactive | inactive | inactive | inactive | inactive | inactive | inactive | – | inactive | – | – | – | –
5 | OC(C#CCN1CCCC1)(c1ccccc1)c1ccccc1 | inactive | inactive | inactive | inactive | inactive | inactive | – | – | inactive | inactive | – | inactive | inactive | – | inactive | – | inactive | – | inactive | –
6 | Cc1cccc(C)c1NC(=O)CN(CC(=O)O)CC(=O)O | inactive | inactive | inactive | inactive | inactive | inactive | – | inactive | inactive | inactive | inactive | inactive | inactive | – | inactive | inactive | – | – | inactive | –
7 | CCC(Cl)CCC(Cl)C(Cl)CC(Cl)C(Cl)C(Cl)CCl (stereo not given) | inactive | inactive | inactive | inactive | inactive | – | – | – | inactive | – | inactive | inactive | – | inactive | – | inactive | – | – | inactive | –
8 | COc1cc(Cl)c(OC)cc1N | 30.6 µM (active) | inactive | inactive | inactive | inactive | – | inactive | inactive | inactive | inactive | inactive | inactive | inactive | inactive | inactive | inactive | inactive | inactive | inactive | –
9 | CCOc1ccc(N)c([N+](=O)[O-])c1 | inactive | inactive | inactive | inactive | inactive | – | inactive | inactive | inactive | inactive | inactive | inactive | inactive | inactive | inactive | inactive | inactive | inactive | – | –
10 | CCCOC(C(=O)OC1CCN(C)CC1)(c1ccccc1)c1ccccc1 | inactive | 29.8 µM (active) | inactive | inactive | inactive | – | inactive | inactive | inactive | inactive | – | – | inactive | – | inactive | inactive | inactive | – | inactive | –
11 | CCO[Si](CCCCl)(OCC)OCC | inactive | inactive | inactive | inactive | inactive | inactive | – | – | inactive | inactive | inactive | inactive | – | inactive | – | inactive | – | – | – | –
12 | C#CCN(C)CCCOc1ccc(Cl)cc1Cl | 23.7 µM (active) | inactive | inactive | inactive | inactive | 15 µM (active) | – | inactive | inactive | – | inactive | inactive | inactive | inactive | inactive | – | inactive | inactive | inactive | inactive
13 | CC(=O)c1ccc2c(c1)N(CCCN1CCC(CCO)CC1)c1ccccc1S2 | inactive | inactive | inactive | inactive | inactive | inactive | inactive | – | – | – | 29.8 µM (active) | – | – | – | – | – | – | – | – | –
14 | NCC(=O)CCC(=O)O | inactive | inactive | inactive | inactive | inactive | – | inactive | – | – | – | inactive | inactive | inactive | inactive | inactive | inactive | inactive | inactive | inactive | inactive
15 | O=C1c2ccccc2S(=O)(=O)N1CCCCN1CCN(c2ncccn2)CC1 | inactive | inactive | inactive | inactive | inactive | inactive | – | – | – | – | inactive | inactive | – | – | inactive | inactive | – | inactive | – | –
16 | CC(COCCO)OCCO (stereo not given) | inactive | inactive | inactive | inactive | inactive | – | inactive | inactive | – | – | inactive | inactive | inactive | inactive | inactive | inactive | inactive | inactive | inactive | inactive
17 | CCOc1ccc(N=Nc2ccc(/C=C/c3ccc(N=Nc4ccc(OCC)cc4)cc3S(=O)(=O)O)c(S(=O)(=O)O)c2)cc1 | inactive | 19 µM (active) | inactive | inactive | inactive | – | inactive | inactive | inactive | inactive | inactive | inactive | inactive | inactive | inactive | inactive | inactive | – | – | –
18 | C[N+]1(CC2COC(c3ccccc3)(C3CCCCC3)O2)CCCCC1 (stereo not given) | inactive | inactive | inactive | inactive | inactive | inactive | inactive | inactive | – | – | inactive | inactive | – | – | inactive | – | inactive | inactive | – | –
